Only some compounds are listed: those with a hit (about 1.3% of all), similar ones and a draw of the others.
LRH-1 inv ag = inverse agonists of human LRH-1 (NR5A2). O00482. HEK293T StAR-luciferase reporter, LRH-1 transfected, 24 h. inhibition, % at 3.6 µM. actives 0.13% (n = 360,000). AID 602396;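 active = inhibition above the mean inhibition of all tested compounds plus 3 SD, cut at about 73% in these data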
SRC2 inh = human SRC2 (NCOA2) inhibition; HEK293 GAL4-SRC2 luciferase reporter, luminescence; actives 0.17% (n = 370,000); inhibition, % at 9 µM; AID 651957; Q15596;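 active = inhibition above the mean inhibition of all tested compounds plus 3 SD, set per campaign, cut at about 52% in these data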
SRC1 inh = inhibits human SRC1 coactivator; HEK293 GAL4-SRC1 luciferase reporter, luminescence; inhibition, % at 3.6 µM; actives 0.12% (n = 360,000); AID 588354;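 active = inhibition above the campaign mean plus 3 SD, with each screening campaign given its own cutoff, cut at about 60% in these data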
Gli-Sufu antag = antagonists of Gli-Sufu signaling. actives 0.74% (n = 340,000). AID 588413. inhibition, % at 5 µM. Sufu-KO-LIGHT fibroblasts, Gli luciferase reporter luminescence;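 active = inhibition above about 55%, limit read from the data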
SRC3 inh = inhibits human SRC3 coactivator | HEK293 GAL4-SRC3 luciferase reporter, luminescence | AID 588352 | actives 0.17% (n = 360,000) | inhibition, % at 3.6 µM | Q9Y6Q9;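 active = inhibition above a per-campaign cutoff, the mean of all compounds plus 3 SD, cut at about 60% in these data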;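 note: higher means less SRC3-driven luciferase light from the GAL4 reporter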
COUP-TFII inh = blocks human COUP-TFII nuclear receptor | P24468 | HEK293T NGFI-A luciferase reporter, luminescence | inhibition, % at 8.6 µM | actives 0.7% (n = 370,000) | AID 686940;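 active = inhibition above a per-plate cutoff, mean inhibition of test wells between control levels plus 3 SD, cut at about 38% in these data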;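 note: cells cotransfected with COUP-TFII expression vector driving the NGFI-A reporter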
Target sequence (P24468 whole entry, looked up): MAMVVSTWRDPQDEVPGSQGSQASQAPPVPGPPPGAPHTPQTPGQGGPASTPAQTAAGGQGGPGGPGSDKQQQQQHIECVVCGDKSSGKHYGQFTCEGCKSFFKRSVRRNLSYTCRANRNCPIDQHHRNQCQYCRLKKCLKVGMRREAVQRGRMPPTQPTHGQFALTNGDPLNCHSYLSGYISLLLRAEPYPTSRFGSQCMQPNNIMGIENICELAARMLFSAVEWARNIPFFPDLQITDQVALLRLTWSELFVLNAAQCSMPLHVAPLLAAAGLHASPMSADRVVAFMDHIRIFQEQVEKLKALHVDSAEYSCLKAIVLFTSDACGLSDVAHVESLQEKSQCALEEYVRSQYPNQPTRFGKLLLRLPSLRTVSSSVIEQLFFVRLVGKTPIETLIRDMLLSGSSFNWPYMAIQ
Gal4-VP16 ctr = VP16 inhibition counter-screen for COUP-TFII. shares compounds with COUP-TFII inh. HEK293 Gal4-VP16 luciferase reporter, luminescence. inhibition, % at 8.5 µM. actives 25% (n = 2,500); in the data active = inhibition above about 13%
NR2F2 inh conf = confirmation of human COUP-TFII (NR2F2) inhibitors; shares compounds with COUP-TFII inh; HEK293 NGFI-A luciferase reporter, luminescence; inhibition, % at 8.5 µM; actives 45% (n = 2,500); AID 687008;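 active = mean inhibition over three repeats above a set limit taken from the earlier primary screen, cut at about 38% in these data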
Of the large screens only hits and unclear results are named; the others gave an inactive call (follow-up assays come after a bar, where shown).

CC(=O)N1c2ccc(S(=O)(=O)N3CCOCC3)cc2CC1C (centres undefined)	none
COc1cccc(CC(=O)NC2CCCN(Cc3ccc(Cl)cc3)C2)c1 (centres undefined)	none
O=C(N[C@@H]1CCCc2c1cnn2-c1ccc(F)cc1F)c1ccccn1	COUP-TFII inh 38 (no result: LRH-1 inv ag, SRC2 inh, SRC1 inh, Gli-Sufu antag, SRC3 inh) | Gal4-VP16 ctr inactive | NR2F2 inh conf inactive
N#Cc1ccccc1COc1ccc(/C=C/C(=O)O)cc1	SRC2 inh 69, COUP-TFII inh 68 | Gal4-VP16 ctr 63 | NR2F2 inh conf 51
COc1ccc(Cl)cc1-c1cc(C(=O)Nc2ccc(C)c(NS(C)(=O)=O)c2)[nH]n1	COUP-TFII inh 38.1 (no result: Gli-Sufu antag) | Gal4-VP16 ctr inactive | NR2F2 inh conf inactive
COc1cc(C(C(=O)NCC2CCCO2)N(C(=O)Cn2nnc3ccccc32)c2ccc(C(C)=O)cc2)ccc1O (centres undefined)	none
COc1ccc(Cl)cc1C(=O)NCCN(C)C	none
C[C@H](O)[C@@H]1CN2CCc3c([nH]c4c(-c5ccc6c(c5)OCO6)cccc34)[C@@H]2C[C@@H]1N(C)C(=O)c1ccco1	none (no result: LRH-1 inv ag, SRC1 inh, Gli-Sufu antag, SRC3 inh)
CCOC(=O)CSc1ncc(OC)c(=O)[nH]1	none
COc1ccc(CN(CCN2CCOCC2)C(=O)c2cccc(F)c2)cc1OC	none (no result: LRH-1 inv ag, SRC1 inh, Gli-Sufu antag, SRC3 inh)
CCC(=NC(C)c1ccccc1)c1c(O)n(C)c(=O)n(C)c1=O (centres undefined)	COUP-TFII inh 56 | Gal4-VP16 ctr inactive | NR2F2 inh conf inactive
COc1cc(/C=N/NC(N)=S)cc(Br)c1OCc1ccccc1F	COUP-TFII inh 52 | Gal4-VP16 ctr 24 | NR2F2 inh conf 51
O=C(c1cc2c(s1)-c1ccccc1S(=O)(=O)C2)N1CCN(Cc2ccccc2)CC1	COUP-TFII inh 39 | Gal4-VP16 ctr inactive | NR2F2 inh conf inactive
CCC(=O)N1CCN(c2ccc(NC(=O)COc3ccccc3Cl)cc2)CC1	COUP-TFII inh 50 | Gal4-VP16 ctr inactive | NR2F2 inh conf inactive
Cc1nc2ccccc2n1Cc1ccccc1Br	COUP-TFII inh 41 | Gal4-VP16 ctr inactive | NR2F2 inh conf inactive
C(=N\Nc1nncc2ccccc12)/c1cccnc1	none (no result: LRH-1 inv ag, SRC1 inh, Gli-Sufu antag, SRC3 inh)
Cc1csc(NC(=O)CCc2c(C)nc3cc(-c4ccc(Cl)cc4)nn3c2C)n1	SRC2 inh 66.4, COUP-TFII inh 48.7 | Gal4-VP16 ctr inactive | NR2F2 inh conf inactive
O=C(NCc1c(F)cccc1F)C1C2C=CC3(CN(Cc4ccccc4)C(=O)C13)O2 (centres undefined)	none (no result: LRH-1 inv ag, SRC1 inh, Gli-Sufu antag, SRC3 inh)
CCOC(=O)CC[C@H]1CC[C@]2(CCCN(C(=O)C3CCCC3)C2)O1	none (no result: LRH-1 inv ag, SRC1 inh, Gli-Sufu antag, SRC3 inh)
Cc1c(CCC(=O)O)c(=O)oc2cc3oc4c(c3cc12)CCCC4	SRC2 inh 64.0, COUP-TFII inh 42.4 | Gal4-VP16 ctr 58.8 | NR2F2 inh conf 50.4
COC(=O)c1ccc(Oc2ccc(S(=O)(=O)N3CCCCC3)cc2N)cc1	COUP-TFII inh 38.5 | Gal4-VP16 ctr inactive | NR2F2 inh conf inactive
CCC(NC(=O)c1ccc2c(ccn2Cc2cccc(-c3ccccc3C(=O)O)c2)c1)c1ccccc1 (centres undefined)	none (no result: LRH-1 inv ag, SRC1 inh, Gli-Sufu antag, SRC3 inh)
Nc1ccc2c(c1)OC1(CCCC1)O2	SRC2 inh 66, COUP-TFII inh 65 | Gal4-VP16 ctr inactive | NR2F2 inh conf inactive
O=C(Nc1cccc(C(F)(F)F)c1)c1cccc2c(-c3cccnc3)coc12	none (no result: SRC2 inh, Gli-Sufu antag, COUP-TFII inh)
Cc1cccc(C(=O)N2CCc3cc(-c4nc(NC(=O)CN5CCCC5)sc4C)ccc32)c1	none
CCC[C@H]1[C@@H](OC(=O)NCc2ccc(OC)c(OC)c2)CC[C@@]23CCCN2C(=O)CCC[C@@H]13	none (no result: LRH-1 inv ag, SRC2 inh, SRC1 inh, Gli-Sufu antag, SRC3 inh)
O=C(c1cc(COc2ccc3ncccc3c2)on1)N1CCCC1	COUP-TFII inh 46 | Gal4-VP16 ctr inactive | NR2F2 inh conf inactive
CCc1nc2ccc(C(=O)Nc3cc(-c4ccccc4)ccc3OC)cn2c1N(C)Cc1nccs1	COUP-TFII inh 50 (no result: Gli-Sufu antag) | Gal4-VP16 ctr inactive | NR2F2 inh conf inactive
N=c1c2c(n(Cc3ccccc3)c3c1CCC3)CCC2	COUP-TFII inh 41 | Gal4-VP16 ctr inactive | NR2F2 inh conf inactive
COc1cc(C=Nn2c(-c3cc(C)[nH]n3)n[nH]c2=S)cc(Br)c1O	none (no result: LRH-1 inv ag, SRC1 inh, Gli-Sufu antag, SRC3 inh)
c1ccc(-c2cccc(CNc3nc(-c4ccccn4)nnc3-c3ccccc3)c2)cc1	COUP-TFII inh 51 (no result: LRH-1 inv ag, SRC2 inh, SRC1 inh, Gli-Sufu antag, SRC3 inh) | Gal4-VP16 ctr inactive | NR2F2 inh conf inactive
COc1cc(C(=O)Oc2cccc(Nc3ncnc4ccccc34)c2)cc(OC)c1OC	COUP-TFII inh 61 | Gal4-VP16 ctr inactive | NR2F2 inh conf 49
O=C(/C=C/c1ccc(S(=O)(=O)N2CCOCC2)cc1)Nc1ccc(F)c(F)c1F	none
CCCN(CCC)Cc1cc2ccccc2c2c1COC2	none
Cc1ccccc1CS(=O)(=O)Cc1ccc(C(=O)Nc2ccc(F)cc2)o1	COUP-TFII inh 53 (no result: LRH-1 inv ag, SRC1 inh, Gli-Sufu antag, SRC3 inh) | Gal4-VP16 ctr inactive | NR2F2 inh conf inactive
CC(=O)c1cccc(NC(=O)CSc2ccc(-c3sc(C)nc3C)nn2)c1	none
Cc1cccc(C(=O)Nc2nc3ncccn3c2-c2ccc(F)c(F)c2)c1	none (no result: LRH-1 inv ag, SRC1 inh, Gli-Sufu antag, SRC3 inh)
Cc1cc(Br)ccc1NC(=O)CN(C)C(=O)C1CCN(c2ncnc3sc(C)c(C)c23)CC1	COUP-TFII inh 47 | Gal4-VP16 ctr inactive | NR2F2 inh conf inactive
C#CCN1CC(N(C)CCOC(=O)CC2C=CCC2)CS1(=O)=O (centres undefined)	none (no result: LRH-1 inv ag, SRC1 inh, Gli-Sufu antag, SRC3 inh)
CCN(CC)S(=O)(=O)c1ccc(/C=C/C(=O)Nc2ccc(F)c(F)c2F)cc1	COUP-TFII inh 63 | Gal4-VP16 ctr inactive | NR2F2 inh conf 47
CC1CC(C)(C)Nc2ccc(OC(=O)c3ccco3)cc21 (centres undefined)	SRC2 inh 58, COUP-TFII inh 45 | Gal4-VP16 ctr 18 | NR2F2 inh conf inactive
Cc1ccc2c(c1)c(/C=C/c1cc[n+](C)cc1)c(C)n2C	Gli-Sufu antag 57, COUP-TFII inh 54 | Gal4-VP16 ctr inactive | NR2F2 inh conf inactive
O=C(Nc1ccc(Oc2ccccc2)cc1)C1CCN(c2nnc(-n3cccc3)s2)CC1	none (no result: LRH-1 inv ag, SRC1 inh, Gli-Sufu antag, SRC3 inh)
CC(=O)N1c2ccc(S(=O)(=O)N3CCC(C(=O)N4CCN(c5cc(Cl)ccc5C)CC4)CC3)cc2CC1C (centres undefined)	COUP-TFII inh 43 | Gal4-VP16 ctr inactive | NR2F2 inh conf inactive
CCN(c1ccccc1)S(=O)(=O)c1cc(C(=O)Nc2ccc(Br)cc2)ccc1F	COUP-TFII inh 65 | Gal4-VP16 ctr inactive | NR2F2 inh conf 41
O=C(CN1CCc2onc(-c3cccc(-n4cc(CO)nn4)c3)c2C1=O)N1CCOCC1	none (no result: LRH-1 inv ag, SRC1 inh, Gli-Sufu antag, SRC3 inh)
O=C(NCCCn1ccnc1)c1ccc(S(=O)(=O)N2CCCCCC2)cc1	none
COc1ccc(OC)c(CC(=O)Nc2cc(S(=O)(=O)N3CCCCC3)ccc2C)c1	none
Cc1ccc(Nc2nc3c(c(=O)[nH]2)CCCC3)cc1	none
Cc1cc(/C=C2/C(=O)NN(c3ccccc3)C2=O)c(C)n1-c1ccc(O)cc1	COUP-TFII inh 57 | Gal4-VP16 ctr inactive | NR2F2 inh conf inactive
O=C(NCCc1ccccc1Cl)[C@@H]1CCCN1C(=O)[C@@H](NC(=O)N1CCOCC1)C1CCCCC1	none (no result: LRH-1 inv ag, SRC1 inh, Gli-Sufu antag, SRC3 inh)
